# Laboratory results from PubChem BioAssay (NCATS).
# Inconclusive results are not listed. Entries that show only a call come without a potency. The source made the active and inactive calls. Unless noted, calls follow the shape of the dose curve; as a rule, active = well fitted curve in the direction sought with a large enough effect; inconclusive = small, poorly fitted or top-dose-only effect, or another doubt; inactive = no such curve, though single readings can be large; an effect the other way counts as inactive or inconclusive.
# How the values were obtained:
# [1] = qHTS for inhibitors of adenylyl cyclases using a fission yeast platform: a pilot screen against the NCATS LOPAC library (AID 1347410)
# Method in brief: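 S. pombe CHP2027 (AC9-GNAS-PDE4D2) carrying a PKA-repressed fbp1-GFP reporter was exposed to LOPAC compounds (final up to 57 µM) for 18 h at 30C in the dark, in EMM with histidine, lysine and uracil; GFP gain-of-signal read by laser scanning cytometry.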
# [2] = Validation qHTS assay for inhibitors of Activation Induced Cytidine Deaminase (AID): UDG Counterscreen signal (AID 1347427)
# Method in brief: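 Fluorescence at 560 nm excitation, 665 nm emission reports UDG signal after 250 mM NaOH (2x) addition and 30 min. Enzymes (AID 1 uM, UDG 2 U/mL, at 4/3x) preincubated 10 min with compound, then 4 h with 4x 250 nM DJC20/DJC23 substrate at room temperature.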
# [3] = target: Single-stranded DNA cytosine deaminase (Homo sapiens) (UniProt Q9GZX7); test: Validation qHTS assay for inhibitors of Activation Induced Cytidine Deaminase (AID): AID signal (AID 1347429); also: potency is read from the fitted curve at half-maximal effect
# Chain of Single-stranded DNA cytosine deaminase (Homo sapiens) (Q9GZX7 whole entry, looked up): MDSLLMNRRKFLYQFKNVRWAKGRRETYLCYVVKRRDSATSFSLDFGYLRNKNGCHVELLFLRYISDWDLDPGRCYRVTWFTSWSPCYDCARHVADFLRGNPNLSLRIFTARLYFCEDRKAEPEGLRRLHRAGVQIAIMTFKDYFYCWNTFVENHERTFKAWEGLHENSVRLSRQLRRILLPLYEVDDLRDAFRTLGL
# Method in brief: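 AID+UDG coupled FRET deamination; cpds up to 114 uM final; DJC20/DJC23 substrate, 4 hr RT; NaOH stop, 30 min RT; read Ex 540/Em 590.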
# [4] = Primary qHTS for inhibitors of SARS-S pseudo-typed particle cell entry (AID 1479145; calls by dose curve; also: series mostly up to about 57 µM; nearly all actives have a fitted effect of over 45% in size); conditions: outcome: dose series up to 57.1 µM unless noted
# [5] = qHTS to identify inhibitors of the type 1 interferon - major histocompatibility complex class I in skeletal muscle: primary screen against the NCATS Mechanism Interrogation Plate v5.0 (MIPE) Libary (AID 1347411); also: nearly all actives have a fitted effect of over 65% in size
# Method in brief: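 HLA-B HiBit myoblasts, dexamethasone-free medium + 4 ng/ml IFN-b, 24 h compound, 11-pt 1:3 from 46 uM final. Readout: Nano-Glo HiBiT lytic luminescence after 10 min lysis, RT.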
compound,measurement,setting,value
COC(=O)N1CCN(C(=O)Cc2ccc(Cl)c(Cl)c2)C(CN2CCCC2)C1 (centres undefined),outcome,[1],inactive
same,Potency,[2],inactive
same,Potency,[3],inactive
COc1ccc2c(c1)/C(=C/c1cnc[nH]1)C(=O)N2,Potency,[2],inactive
same,Potency,[3],inactive
CCCn1c(C)c(C(=O)c2ccc3ccccc3c2)c2ccccc21,Potency,[2],inactive
same,Potency,[3],inactive
C[C@@H]1[C@@H]2Cc3ccc(O)cc3[C@@]1(C)CCN2CC1CC1,Potency,[2],inactive
same,Potency,[3],inactive
CN1CC[C@@]2(C)c3cc(OC(=O)Nc4ccccc4)ccc3N(C)[C@@H]12,outcome,[1],inactive
same,Potency,[2],inactive
same,Potency,[3],inactive
CN(N=O)c1cc(O)ccc1O,outcome,[1],inactive
same,Potency,[2],inactive
same,Potency,[3],inactive
O=C(O)c1cc[c]([Hg][Cl])cc1,Potency,[2],inactive
same,Potency,[3],inactive
NC(=O)c1cc(N2CC2)c([N+](=O)[O-])cc1[N+](=O)[O-],outcome,[1],inactive
same,Potency,[2],inactive
same,Potency,[3],inactive
CCCN(CCC)CCc1c[nH]c2ccc(C(N)=O)cc12,Potency,[2],inactive
same,Potency,[3],inactive
C[C@@H]1O[C@H](C[N+](C)(C)C)CS1,Potency,[2],inactive
same,Potency,[3],inactive
N[C@@H](Cn1ccc(=O)[nH]c1=O)C(=O)O,Potency,[2],inactive
same,Potency,[3],inactive
CN1CC[C@@]2(C)c3cc(O)ccc3N(C)C12 (some centres undefined),outcome,[1],inactive
same,Potency,[3],12.6 µM (active)
C=CCN(C1=NCCN1)c1c(Cl)cccc1Cl,Potency,[2],inactive
same,Potency,[3],inactive
C=CCN1CCc2cccc3c2[C@H]1Cc1ccc(O)c(O)c1-3,Potency,[2],inactive
same,Potency,[3],inactive
COc1ccc(OC)c(C(O)C(C)N)c1 (centres undefined),outcome,[1],inactive
same,Potency,[2],inactive
same,Potency,[3],inactive
same,outcome,[4],inactive
CCCCCCCCCCCCCC(=O)O[C@@H]1[C@@H](C)[C@@]2(O)[C@@H](C=C(CO)C[C@@]3(O)C(=O)C(C)=C[C@@H]23)C2C(C)(C)[C@@]21OC(C)=O (some centres undefined),outcome,[1],inactive
same,Potency,[2],inactive
same,Potency,[3],inactive
NC(Cc1ccc(N(CCCl)CCCl)cc1)C(=O)O (centres undefined),Potency,[2],inactive
same,Potency,[3],inactive
COc1ccc2c(c1)c(CCN1CCOCC1)c(C)n2C(=O)c1cccc(Cl)c1Cl,Potency,[2],inactive
same,Potency,[3],inactive
Cc1sc2ccccc2c1CC1=NCCN1,outcome,[1],inactive
same,Potency,[2],inactive
same,Potency,[3],inactive
C/C(O)=C(\C#N)C(=O)Nc1cc(Br)ccc1Br,Potency,[2],inactive
same,Potency,[3],inactive
C[C@]12CC[C@H]3[C@@H](CC[C@@]45O[C@@H]4C(O)=C(C#N)C[C@]35C)[C@@H]1CC[C@@H]2O,outcome,[5],inactive
CCOc1ccccc1-n1c(C(C)N2CCN(C(=O)COc3ccc(Cl)cc3)CC2)nc2ccccc2c1=O (centres undefined),outcome,[5],inactive
CC1=C2C[C@H]3[C@@H](CC=C4C[C@@H](O)CC[C@@]43C)[C@@H]2CC[C@]12O[C@@H]1C[C@H](C)CN[C@H]1[C@H]2C,outcome,[5],inactive
COc1ccc2c(c1)[C@@]13CCCC[C@H]1[C@@H](C2)NCC3,Potency,[2],inactive
same,Potency,[3],inactive
C=CCN1CC[C@]23c4c5ccc(O)c4O[C@@H]2/C(=N/N=C2\CC[C@@]4(O)C6Cc7ccc(O)c8c7[C@@]4(CCN6CC=C)[C@@H]2O8)CC[C@@]3(O)C1C5,Potency,[2],inactive
same,Potency,[3],inactive
N[C@@H](CCl)C(=O)O,Potency,[2],inactive
same,Potency,[3],inactive
O=[N+]([O-])/C=C/c1ccc2c(c1)OCO2,outcome,[1],inactive
same,Potency,[2],inactive
same,Potency,[3],inactive
CCCCCCC(C)(C)c1ccc([C@@H]2C[C@H](O)CC[C@H]2CCCO)c(O)c1,Potency,[2],inactive
same,Potency,[3],inactive
CN1CCc2cc(O)cc3c2[C@H]1Cc1ccc(O)c(O)c1-3,outcome,[1],inactive
same,Potency,[2],inactive
same,Potency,[3],inactive
CCNC(=O)[C@H]1O[C@@H](n2cnc3c(N)ncnc32)[C@H](O)[C@@H]1O,outcome,[1],inactive
same,Potency,[2],inactive
same,Potency,[3],inactive
C=CCN1CC[C@]23c4c5ccc(O)c4O[C@H]2/C(=N/NC(=O)c2ccccc2)CC[C@@]3(O)[C@H]1C5,Potency,[2],inactive
same,Potency,[3],inactive
CCN(CCCl)Cc1ccccc1Br,Potency,[2],inactive
same,Potency,[3],inactive
CC(C)[C@@]1(NC(=O)[C@@H]2C[C@@H]3c4cccc5[nH]cc(c45)C[C@H]3N(C)C2)O[C@@]2(O)[C@@H]3CCCN3C(=O)[C@H](Cc3ccccc3)N2C1=O,Potency,[2],inactive
same,Potency,[3],inactive
